Screens from PubChem.
p53ts 32C tox: qHTS Screen for Compounds that Selectively Target Cancer Cells with p53 Mutations: Cytotoxicity of p53ts Cells at the Permissive Temperature; H1299-p53A138V at 32C, ATP luminescence viability, 24 h; Potency, µM (top dose mostly 46.1 µM), inactives show at the top dose activity change, negative = cytotoxicity, hits mostly cytotoxic; 0.93% of 130,000 active;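 note: 0% = DMSO and -100% = full killing by reference compound; nearly all actives have a fitted effect of over 55% in size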
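H1299-p53 A138V cells (temperature-sensitive p53) exposed 24 h to up to 46 uM compound at 32C, where p53 is wild-type in conformation. Viability read as ATP luminescence and normalised to DMSO and 100 uM tamoxifen. AC50 fitted with the Hill equation.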
Imprint erasure: qHTS Assay for Compounds that Induce Erasure of Genomic Imprints; mouse ES Peg3-LacZ reporter, beta-gal luminescence, 40 h; Potency, µM (doses to about 60.7 µM), for inactives: at the top dose activity change, positive = activation, usual class: activators; 0.02% of 110,000 active; AID 1948, 2009
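Readout: BetaGlo luminescence (5 min, room temp) for LacZ from the normally silent maternal Peg3 allele in female Peg3LacZ-Neo ES cells. Cells 300/well, 40 h, 37C, 5% CO2. Data normalized per plate to negative controls.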
p53ts 39C tox: qHTS Screen for Compounds that Selectively Target Cancer Cells with p53 Mutations: Cytotoxicity of p53ts Cells at the Nonpermissive Temperature; 1.5% of 130,000 active; Potency, µM (doses to about 46.1 µM), for inactives: top-dose activity change, negative = cell killing, most hits filed as cytotoxic; H1299-p53A138V viability at 39C, ATP luminescence, 24 h; note: % is set by controls: 0 for no effect and ±100 for the full control effect; nearly all actives have a fitted effect of over 55% in size
* marks the source's active call; other numbers are inactive results; u = inconclusive; x = not tested or not shown; [ ] = remark or other dose. Only some compounds are listed: those with a hit (about 1.6% of all), similar ones and a draw of the others. Calls come from the whole dose curve; as a rule, active = well fitted curve in the direction sought with a large enough effect; inconclusive = small, poorly fitted or top-dose-only effect, or another doubt; inactive = no such curve, though single readings can be large; an effect the other way counts as inactive or inconclusive. Potency is the fitted concentration of half-maximal effect.

SMILES | p53ts 32C tox | Imprint erasure | p53ts 39C tox
Cc1ccccc1-c1nc2c3c(-c4ccccc4)c(-c4ccccc4)oc3ncn2n1 | -1% | -5%[10.9 µM] | 7%
COc1ccc(S(=O)(=O)NCc2ccc(C(=O)NCc3ccccc3)cc2)cc1 | -7% | -10%[10.9 µM] | 29%
Cc1ccn2cc(C(=O)Nc3ccccc3N3CCOCC3)nc2c1 | -1% | -9% | -14%
Cc1cc(N2CCN(C)CC2)nc2ccc(NC(=O)c3ccc(C(C)(C)C)cc3)cc12 | 16µM* | -19%[10.9 µM] | 20µM*
COc1ccccc1CNC(=O)CSc1nc(=O)[nH]c2c1CCC2 | -8% | -13%[10.9 µM] | 14%
O=S(=O)(Nc1cccc(-c2ccc(N3CCCCCC3)nn2)c1)c1ccc(F)cc1 | u | -9%[10.9 µM] | -35%
Cc1cc2nc(-c3cccc(NC(=O)COc4ccc(C(C)C)cc4)c3)oc2cc1C | u | 5%[10.9 µM] | u
O=C(Nc1nc2n(n1)C(c1ccc(F)cc1)C=C(c1ccccc1)N2)c1cccc([N+](=O)[O-])c1 (configuration not stated) | -3% | 12%[10.9 µM] | 6%
CCn1c(=O)c2cc(C(=O)NC3CCCCCC3)sc2c2ccccc21 | 18% | -14%[10.9 µM] | -4%
COc1ccc(/C=C/C(=O)Nc2ccc3nc(N4CCCCC4)cc(C)c3c2)cc1OC | u | 1%[10.9 µM] | u
Cc1ccc(N(CC(C)C)S(=O)(=O)c2nnc(NC(=O)c3ccco3)s2)cc1 | 4% | -4%[10.9 µM] | -19%
CCS(=O)(=O)c1ncc(N(Cc2ccccc2)Cc2ccco2)c(C(=O)Nc2cccc(Cl)c2C)n1 | 4% | -6%[10.9 µM] | 3%
O=P(O)(O)O[C@@H]1O[C@H](CO)[C@@H](O)[C@H](O)[C@@H]1O | 6%[9.22 µM] | -5%[10.9 µM] | 3%[9.22 µM]
CN1C(=O)CSc2ccc(NC(=O)N3CCOCC3)cc21 | -9% | 10% | -4%
CCCCN(C)c1nc2c(S(=O)(=O)c3ccc(CC)cc3)nnn2c2ccc(Cl)cc12 | 8% | -14%[10.9 µM] | -4%
CCCCN(CC)S(=O)(=O)c1ccc(C(=O)Nc2nnc(-c3cccs3)o2)cc1 | u | -33% | 13µM*
CC(=O)OC[C@@H]1O[C@H](C/C=N\OC[C@@H](C)[C@H](OCc2ccccc2)C(C)C)C=C[C@@H]1OC(C)=O | 1%[9.22 µM] | x | -3%[9.22 µM]
COc1ccc(N2CC(c3nc(-c4ccccc4C)no3)CC2=O)cc1Cl (configuration not stated) | 2% | -6%[10.9 µM] | -20%
Cc1ccc(C(=O)N2CCCCC2CCN2CCCCC2)cc1 (configuration not stated) | 7% | -11%[10.9 µM] | -15%
O=C(Cn1c(=O)c2ccccc2n(CC(=O)Nc2ccc(F)cc2F)c1=O)NCCc1ccccc1 | 8% | 3%[10.9 µM] | -1%
COc1ccc(N2CCN(c3ncnc4c3cnn4C)CC2)cc1 | 1% | 8%[10.9 µM] | -15%
COc1ccc(Nc2c3c(nc4ccc(NC(=O)/C=C/c5cc(OC)c(OC)c(OC)c5)cc24)CCCC3)cc1OC | 13µM* | -36%[10.9 µM] | 10µM*
CCCN(CCC)CCCNC(=O)C1CCN(c2nc3ccc(CC)cc3s2)CC1 | 13µM* | 15%[10.9 µM] | u
CCCn1nnc(NC(=O)c2ccc(OCC)c(Cl)c2)n1 | 5% | -3% | -9%
COc1cccc(OC)c1C(=O)Nc1ccc2c(c1)OCCO2 | -6% | -3% | -5%
SMILES | p53ts 32C tox | Imprint erasure | p53ts 39C tox
COc1cccc(NC(CNS(=O)(=O)c2ccc(C)cc2)c2ccccc2)c1 (configuration not stated) | 11% | -6%[10.9 µM] | u
Cc1cc(C)n(-c2nc3ccccc3nc2Nc2cccc(C(F)(F)F)c2)n1 | -3% | -7%[10.9 µM] | 33%
CCCCCCCCCCCCCCCCCC(=O)NCCc1ccc(O)c(O)c1 | 13% | 0% | -9%
COc1cccc(OCc2nc3ccccc3n2Cc2ccccc2C)c1 | 6% | -7%[10.9 µM] | u
CCc1cc2c(nc1CC)CCN(CC/C(C)=N/OC[C@@H](C)[C@H](OCc1ccccc1)C(C)C)C2 | 2%[9.22 µM] | x | 6%[9.22 µM]
COC(=O)[C@@]1(Cc2ccccc2)[C@H]2c3cc(C(=O)N4CCCC4)n(CC4CC4)c3C[C@H]2CN1C(=O)c1ccccc1 | 32% | -17% | 51%
Cc1oc2c(cc(NS(=O)(=O)c3ccc(Br)cc3)c3ccccc32)c1C(=O)OCc1ccccc1 | -21% | -18%[10.9 µM] | 20µM*
O=C(Nc1ccccc1C(F)(F)F)c1ccc2oc(=O)c(S(=O)(=O)c3ccc(F)cc3)cc2c1 | 10µM* | -6%[10.9 µM] | 13µM*
CCn1cc2nc(SCc3ccc(F)cc3)n(Cc3ccc(Cl)cc3)c(=O)c2n1 | -4% | -12%[10.9 µM] | 13µM*
COc1cc(C2c3c(-c4ccccc4O)n[nH]c3C(=O)N2CCO)ccc1OCC(C)C (configuration not stated) | 3% | 7%[10.9 µM] | -21%
Cc1oc2ncn(C)c(=O)c2c1C(=O)NCc1ccccc1 | 0% | -1%[10.9 µM] | 14%
COc1cccc(NC(=O)CSc2nc3c([nH]c4ccccc43)c(=O)n2-c2cc(C)cc(C)c2)c1 | 1% | 21%[10.9 µM] | -18%
CC(CCC(=O)O)C1CCC2C3CC(O)[C@@H]4CC(O)CC[C@]4(C)C3CC[C@@]12C (some centres not stated) | 10% | 8% | 6%
CCC(C(=O)Nc1ccc(F)cc1F)n1nc(-c2ccccc2)c2c(c1=O)CCCC2 (configuration not stated) | 8% | 7%[10.9 µM] | -13%
FC(F)(F)c1cc(CN2CC[C@@]3(CCCNC3)C2)cc(C(F)(F)F)c1 | -6% | x | -7%
O=C(CC1N=C2c3ccccc3N=C(SCC(=O)Nc3cccc(Cl)c3)N2C1=O)NCc1cccs1 (configuration not stated) | 11% | -3%[10.9 µM] | 22%
O=C(Nc1ccc(-c2nc3ccccc3o2)cc1)C1CCCO1 (configuration not stated) | 16µM* | x | 10µM*
CC1CC(C)CN(S(=O)(=O)c2ccc(C(=O)Nc3nnc(-c4cccs4)o3)cc2)C1 (configuration not stated) | 6% | -32% | 16µM*
COC(=O)c1ccccc1NC(=O)c1nc(S(=O)(=O)Cc2ccccc2F)ncc1Cl | 4% | 13%[10.9 µM] | 16%
CC1CCN(CCNC(=O)c2ccc(Cn3c(SCc4ccccc4)nc4cccnc43)cc2)CC1 | u | -18%[10.9 µM] | 10µM*
CCN(CC)S(=O)(=O)c1ccc2c(c1)c(=O)c(C(=O)NCc1ccccc1)cn2C | -12% | 12%[10.9 µM] | 3%
C=CCc1cccc2cc(-c3nc4ccc(C(=O)O)cc4[nH]3)c(=O)oc12 | u | -63%[10.9 µM] | u
O=C(c1cc2ccccc2o1)N1CCCCCC1 | -4% | -51% | 0%
O=C(COc1ccc(Br)cc1Cl)Nc1ncn[nH]1 | 2.5µM* | -19%[10.9 µM] | u
CCCCCCCC/C=C\CCCCCCCC(=O)NCc1ccc(O)c(OC)c1 | u | -13% | 32µM*
SMILES | p53ts 32C tox | Imprint erasure | p53ts 39C tox
CC1=C(C(=O)Nc2cccnc2)C(c2cccc(F)c2)n2nc(SCc3ccccc3)nc2N1 (configuration not stated) | 5% | -7%[10.9 µM] | -10%
Cc1cc(=O)[nH]c(SCC(=O)N2CCC(C(N)=O)CC2)n1 | 4% | 12% | 4%
CCN1C=CC(=C2C(=O)c3ccccc3C2=O)C=C1 | 0.25µM* | -94% | 0.25µM*
CCCc1oc2ccc(NS(=O)(=O)c3ccc(OCC)cc3)cc2c1C(=O)OCC | u | -17%[10.9 µM] | 20µM*
CCCCCCCCCCCCC/C=C\[C@@H](O)[C@H](CO)NC(C)=O | 25% | 1% | 32µM*
c1ccc2nc(-c3nc4ccccc4o3)ccc2c1 | 5µM* | -91% | 5µM*
Cc1cc(CNC(=O)[C@@H]2C[C@H]2[C@@H](NP(=O)(c2ccccc2)c2ccccc2)c2ccccc2)nn1C | 13% | -8% | -1%
